Reference: PubChem BioAssay AID493169 (National Center for Advancing Translational Sciences (NCATS), 2011)
Inconclusive results are not listed. Where a call stands in place of a potency, no number is given. Calls of active or inactive are those of the source. Calls come from the whole dose curve; as a rule, active = well fitted inhibition curve with a large enough effect; inconclusive = small, poorly fitted or top-dose-only effect; inactive = flat fitted curve, though single readings scatter.

Assay: CHOP2 Reporter Counterscreen Assay for Inhibitors of Ubiquitin-specific Protease USP2a;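 note: activated enterokinase alone at 50 pM in a cell-free format rather than USP2a or CHOP2; nearly all actives have a fitted effect of over 55% in size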
Conditions: purified enterokinase, fluorogenic substrate, 485/531 nm; series mostly up to 38.3 µM
Source text: NIH Molecular Libraries Probe Centers Network [MLPCN] NIH Chemical Genomics Center [NCGC] MLPCN Grant: XO1-MH079852-01 PI Name: Nicholson, Ben. Progenra Inc, Malvern, PA NCGC Assay Overview: Homeostasis of cellular proteins is maintained through a combination of synthesis and degradation. The pathway that accounts for the majority of protein degradation is the ubiquitin-proteasomal pathway. Ubiquitin (Ub) is highly conserved in all cells and the generation of a multi-Ub chain typically targets proteins for degradation by the proteasome. However, ubiquitination is highly reversible and dynamic. Deubiquitination, the reverse process, is catalyzed through the action of enzymes referred to as isopeptidases or deubiquitinating enzymes (DUBs). This group of enzymes is collectively responsible for maintaining adequate pools of free ubiquitin and regulating the ubiquitination status of cellular proteins. The class of DUBs referred to as the ubiquitin-specific proteases (USP) family functions endoproteolytically to cleave Ub chains from a wide range of protein substrates. USP2a deubiquitinates fatty acid synthase (FASN) which has recently been identified as an emerging oncology target. To identify inhibitors of USP2a a cell-free assay was employed. This assay is a counterscreen against the reporter enzyme used to measure USP2a activity in the primary qHTS assay. The reporter enzyme is a protease (enterokinase, EK; EC 3.4.21.9), which is activated when a Ub sequence is cleaved by USP2a. The counterscreen assay is performed in the same buffer and conditions as the primary USP2a coupled assay but uses fully activated EK alone. The assay gives a fluorescent read-out at excitation/emission wavelengths of 485/531. The assay was provided by Progenra, Inc. and has been licensed for sale by LifeSensors, Inc.
NCGC Assay Protocol: The assay buffer, prepared fresh at the day of the assay, contains 20mM Tris-HCl pH 8.0, 2mM CaCl2, 2mM beta-Mercaptoethanol, 0.05% CHAPS. 3uL of 100 pM EK (50 pM final) was dispensed into a medium-binding black solid Kalypsys 1,536 well plate using the Kalypsys dispenser. The assay plate was then pinned with 23nL compounds in DMSO with the Kalypsys pintool in columns 5-48 (0.3% final DMSO concentration). The negative control was buffer/DMSO only in column 3. The assay plate is incubated at RT for 30min. Subsequently, 3uL of reporter substrate (25nM final) were dispensed into the plate using the Kalypsys dispenser. Plates were read after 10 min at RT on a ViewLux (Perkin Elmer) plate reader using the following wavelengths: Ex 485nm /Em 531nm. Data were normalized to the AC100 inhibition (buffer alone). Concentration-response curves were fitted to the normalized data and the concentration-response curves were then classified based on curve quality (r2), response magnitude and degree of measured activity. The time zero reading was used to flag fluorescence artifacts.
Potency is the fitted concentration of half-maximal effect.

| SMILES | Potency |
| --- | --- |
| CCOc1ccccc1N1C(=O)CC(Nc2ccc(N3CCOCC3)cc2)C1=O (stereo not given) | inactive |
| CCOC(=O)N1CCN(S(=O)(=O)c2ccc(C)cc2)C1c1ccc(OC)cc1 (stereo not given) | inactive |
| COC(=O)CC1Oc2ccc(C)cc2NC1=O (stereo not given) | inactive |
| O=C(COc1ccccc1)NCc1nnc(SCC(=O)Nc2nccs2)n1-c1ccccc1 | inactive |
| CCOC(=O)c1c(NC(C)=O)sc2c1CCCNC2=O | inactive |
| CCCCCCCCCC[N+](C)(C)CC/C=C1/c2ccccc2Sc2ccc(Cl)cc21 | 7.94 µM (active) |
| C[C@H](CO)N1C[C@H](C)[C@@H](CN(C)S(=O)(=O)c2cccs2)Oc2c(NC(=O)Nc3ccc4c(c3)OCO4)cccc2C1=O | inactive |
| CCOc1ccccc1C(=O)Nc1nnc(C(C)C)s1 | inactive |
| CCN(CC)CCNc1nc(-c2ccccc2)c2c(c1C#N)CC(C)(C)OC2 | inactive |
| COc1ccc(C(=O)C[N+]2(C)CCOCC2)cc1 | inactive |
| O=C(CCSCc1ccc(Cl)cc1)NCCc1ccccc1 | inactive |
| CCc1cc2c(=O)c(-n3cnc4ccccc43)coc2cc1O | inactive |
| CCCOc1ccc(-c2nc(C#N)c(N3CCN(CC)CC3)o2)cc1 | inactive |
| CN(C)c1cccc(C(=O)NNC(=O)C23CC4CC(CC(C4)C2)C3)c1 | inactive |
| CCOC(=O)C(=O)Nc1nc(-c2ccc3c(c2)CCN3C(=O)C2CC2)c(C)s1 | inactive |
| Cn1c(C(=O)NCCCN2CCN(c3ccccc3F)CC2)cc2c(=O)n(C)c3ccccc3c21 | inactive |
| O=C(Cn1cnc2sc(-c3ccccc3)cc2c1=O)NCc1ccco1 | 10 µM (active) |
| COc1ccc(S(=O)(=O)N2CCCCC2)cc1NC(=O)Cc1c[nH]c2ccccc12 | inactive |
| COc1ccc(-n2c(O)c(/C=N/n3cnnc3)c3ccccc3c2=O)cc1 | inactive |
| CCOC(=O)Nc1nnc(CCc2ccccc2)s1 | inactive |

| SMILES | Potency |
| --- | --- |
| N#Cc1c(Nc2ccc(Cl)cc2)s[nH]c1=O | inactive |
| CCC(CO)Nc1nc(CN2CCCCC2)nc2scc(-c3ccccc3)c12 (stereo not given) | inactive |
| O=C(Nc1nc(-c2ccco2)c(-c2ccco2)s1)C1CC(=O)N(c2ccc3c(c2)OCCO3)C1 (stereo not given) | 4.47 µM (active) |
| Nc1c(C(=O)NCC2CCCO2)sc2nc3c(c(-c4ccco4)c12)CC/C3=C\c1ccco1 (stereo not given) | 3.16 µM (active) |
| O=C(CSc1nnc(SCc2ccccc2)s1)N/N=C/C=C/c1ccco1 | 2.51 µM (active) |
| O=c1oc2ccccc2n1Cn1c(=O)oc2ccccc21 | inactive |
| COc1ccc(S(=O)(=O)N2CCCC2C(=O)NCc2cccs2)cc1 (stereo not given) | inactive |
| COc1cccc(OC)c1-c1nn2c(-c3cc(-c4ccccc4)n[nH]3)nnc2s1 | 5.62 µM (active) |
| O=C(NCCN1C(=O)CSC1=O)C1CC(=O)N(c2ccccc2)C1 (stereo not given) | inactive |
| CC(C)Cn1c(SCC(N)=O)nnc1-c1cccc(S(=O)(=O)N2CCOCC2)c1 | inactive |
| CCOC(=O)N1CCN(C(=O)CN(c2cccc(C)c2)S(=O)(=O)c2ccccc2)CC1 | inactive |
| CCC(C)NC(=O)CSC1=Nc2ccccc2C2=NC(c3ccccc3)C(=O)N12 (stereo not given) | inactive |
| COC(=O)c1[nH]c(=O)c2ccccc2c1OCc1ccccc1 | inactive |
| Cc1ccc(NC(=O)CSc2nnc(COc3ccc(C#N)cc3)n2-c2ccccc2)cc1C | inactive |
| Cc1ccc([C@H]2C(C(=O)O)=CC[C@@H](c3ccc(Cl)cc3)N2S(=O)(=O)c2ccc(C)cc2)cc1 | inactive |
| C#CCOCCOCCOCCNc1nc(N2CCN(C(=O)CCCCCCCCCCNC(=O)Cn3cc(CCCCCN)nn3)CC2)nc(N2CCN(C(=O)CCCCCCCCCCNC(=O)Cn3cc(CCCCCN)nn3)CC2)n1 | 10 µM (active) |
| Cc1cc(SCC(=O)NC2CCCCC2)nc2ccccc12 | inactive |
| CC(C)OCCCNC(=O)c1c(N)n(/N=C/c2ccccn2)c2nc3ccccc3nc12 | inactive |
| CCC1=[N+](CC(=O)c2ccc(Br)cc2)CCn2c(C)ccc21 | inactive |
| O=C(OCC1OC(n2ncc(=O)[nH]c2=O)C(OC(=O)c2ccccc2)C1OC(=O)c1ccccc1)c1ccccc1 (stereo not given) | 7.94 µM (active) |
